Screening data (PubChem BioAssay)
Sampled rows, rich in hits. Any-hit rate of the full collection: about 19%.
HT1080-NT tox: qHTS for induction of synthetic lethality in tumor cells producing 2HG: qHTS for the HT-1080-NT fibrosarcoma cell line. HT-1080-NT fibrosarcoma viability, CellTiter-Glo ATP luminescence, 48 h. Potency, µM (series often up to 46.1 µM), inactives show at the top dose activity, negative = less viability, actives largely listed as cytotoxic. 360,000 tested, 1.6% active. AID 686970, 2013;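 note: NT is the 2HG producing partner of a matched IDH1 knockdown line; potency is the fitted concentration of half-maximal effect; 0% = DMSO-treated cells and -100% = media-only wells without cells; nearly all actives have a fitted effect of over 55% in size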
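750 cells/well, RPMI + 5% FBS; 2 h settle, compound pin-transfer, 48 h at 37 degrees C. CellTiter-Glo 10 min RT, luminescence. Normalized to DMSO and media-only wells.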
HT1080 IDH1KD tx: qHTS for induction of synthetic lethality in tumor cells producing 2HG: qHTS for the HT-1080-IDH1KD cell line. HT-1080 IDH1 knockdown viability, ATP luminescence, 48 h. Potency, µM (series often up to 46.1 µM), inactives show at the highest dose activity, negative = toxicity, usual class: cytotoxic. 360,000 tested, 2% active;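 note: potency is the fitted concentration of half-maximal effect; 0% = DMSO wells and -100% = cell-free medium wells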
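Using the IDH1-knockdown HT-1080 line run in the same batch and compound series as the NT line, viability after 48 h at 37 °C was determined by CellTiter-Glo luminescence and expressed as % activity.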
DT40 TDP1 CPT: qHTS for Inhibitors of human tyrosyl-DNA phosphodiesterase 1 (TDP1): qHTS in cells in presence of CPT; Potency, µM (top dose mostly 46.2 µM), for inactives: at the top dose activity change, negative = growth inhibition, usual class: inhibitors; 420,000 tested, 12% active; chicken DT40 Tdp1-/-;hTDP1 cells + 20 nM CPT, ATP luminescence, 48 h; note: potency is the fitted concentration of half-maximal effect; nearly all actives have a fitted effect of over 55% in size
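Cell growth measured by CellTiter-Glo luminescence after a minimum 48 h, 37 C compound exposure with 20 nM CPT in Tdp1-knockout DT40 cells stably expressing hTDP1, seeded 400/well; qHTS titration format.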
DT40 TDP1 no CPT: qHTS for Inhibitors of human tyrosyl-DNA phosphodiesterase 1 (TDP1): qHTS in cells in absence of CPT; DT40 Tdp1-/- hTDP1 cells, no CPT, ATP luminescence, 48 h; AID 686978, 2013; Potency, µM (top dose mostly 46.2 µM), inactives show top-dose activity change, negative = growth inhibition, usual class: inhibitors; 420,000 tested, 15% active; note: potency is the fitted concentration of half-maximal effect; nearly all actives have a fitted effect of over 55% in size
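DT40 Tdp1-/-;hTDP1 cells, no CPT (DMSO vehicle only), 400 cells/well; compounds pin-transferred; ≥48 hr, 37 °C; CellTiter-Glo 30 min RT dark, luminescence read.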
uPA surface inh: qHTS for Inhibitors of Cell Surface uPA Generation | 330,000 tested, 0.31% active | AID 540303, 2011 | Potency, µM (highest dose often 38.3 µM), for the others: at the top dose activity change, negative = inhibition, most hits filed as inhibitors | cell surface uPA generation assay, qHTS; active = well fitted inhibition curve with a large enough effect; inconclusive = small, poorly fitted or top-dose-only effect; inactive = no such curve, though single readings can be large or run the other way; tested in mouse RAW 264.7 cells; note: potency is the fitted concentration of half-maximal effect; nearly all actives have a fitted effect of over 55% in size
IL1B secr inh: qHTS for Inhibitors of Inflammasome Signaling: IL-1-beta AlphaLISA Primary Screen. THP-1 LPS/ATP IL-1B secretion, AlphaLISA, 16 h; stronger effect = lower value. AID 743279, 2014. 360,000 tested, 4.7% active. activity change, % at 57.5 µM; in the data active = activity change below about -50%; inconclusive = mostly about -30% to -49%
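Secreted IL-1B measured by AlphaLISA bead assay after 16 h compound exposure of THP-1 cells; compounds (final up to 57.5 uM) added 1 h before LPS (250 ng/mL) and ATP (1.25 mM) stimulation; lower signal means less secretion.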
Numbers without * were called inactive; ? = inconclusive; · = not tested or not shown; ! = a repeat was not active; [ ] = another dose, or the depositor's remark. Unless noted, calls come from the whole dose curve; as a rule, active = well fitted curve in the direction sought with a large enough effect; inconclusive = small, poorly fitted or top-dose-only effect, or another doubt; inactive = no such curve, though single readings can be large; an effect the other way counts as inactive or inconclusive. Unless noted, % is set by controls: 0 for no effect and ±100 for the full control effect.

SMILES	HT1080-NT tox	HT1080 IDH1KD tx	DT40 TDP1 CPT	DT40 TDP1 no CPT	uPA surface inh	IL1B secr inh
CC(=O)N1CC(=O)Nc2ccc(Br)cc2C1c1ccc(F)cc1 (stereo not given)	-1%	-10%	5%	14%	-20%	13
CCCC(=O)NC1=C(N2CC2)C(=O)C(NC(=O)CCC)=C(N2CC2)C1=O	-27%	-18%	0.82µM*	1.6µM*	-13%	2
CC(C)C[C@H]1CN([C@@H](CC(C)C)CN2CCCC2CN2C(=S)NC[C@@H]2Cc2ccc(O)cc2)C(=S)N1CC1CCCCC1 (stereo not given in full)	2%	3%	?	?	32%	-2
CCc1ccc(NC(=O)c2cc(S(=O)(=O)N3CCCC3)c[nH]2)cc1	-5%	-12%	?	23µM*	?	-6
Cc1cccc(-n2nc(C)c3c2NC(=O)CSC3c2ccccc2Cl)c1 (stereo not given)	·	·	?	21µM*	·	·
O=C(CCS(=O)(=O)c1ccc(Cl)cc1)Nc1cccc(S(=O)(=O)N2CCCCCC2)c1	3%	-5%	?	?	-9%	43
CN1CC[C@@]2(c3cccc(O)c3)Cc3nc4ccccc4cc3C[C@H]2C1	·	·	27µM*	?	·	·
COc1ccc(P2(=O)Nc3ccccc3N2)cc1	-11%	-20%	15µM*	?	-6%	7
CCOC(=O)C1(c2ccccc2)CCN(CCC(=O)Nc2ccc(C(=O)OC)cc2)CC1	-4%	-4%	21µM*	?	?	-27
COc1ccc(-c2nn(CCC#N)cc2C(=O)Nc2ccc(C(C)=O)cc2)cc1[N+](=O)[O-]	-2%	-12%	-2%	-22%	-5%	-3
O=C1NCN(c2ccccc2)C12CCN(C(c1ccnc3ccccc13)c1nnnn1-c1ccc3c(c1)OCCO3)CC2 (stereo not given)	?	?	?	16µM*	·	-24
Oc1ccc2c3c1O[C@H]1[C@@H](O)CC[C@@]4(O)C(C2)N(CC2CCC2)CCC314 (stereo not given in full)	9%	16%	2%	-8%	·	·
CC(C)[C@]12O[C@H]1[C@@H]1O[C@]13[C@]1(O[C@H]1C[C@H]1C4=C(CC[C@@]13C)C(=O)OC4)[C@@H]2O	·	·	0.12µM*	0.15µM*	·	·
CC(C)(C)c1ccc(OCC(=O)Nc2ccc(Cl)cc2C(=O)c2ccccc2)cc1	·	·	?	-78%	·	·
O=S1(=O)OCCC(c2ccccc2)N1Cc1ccccc1 (stereo not given)	15%	8%	?	-22%	-13%	12
ClCCN(CCCl)c1ccc(/C=C/c2sc3ccccc3[n+]2CCCCI)cc1	·	·	3.2µM*	2.5µM*	·	·
CCOc1ccc2nc(N3CCC(C(=O)Nc4ccc(Br)cc4F)CC3)sc2c1	·	·	12µM*	13µM*	·	·
CSc1ccc(CN2CCN(C(=O)Cc3ccccc3)CC2)cc1	-3%	-2%	?	-20%	2%	0
COc1ccc([N+](=O)[O-])cc1NC(=O)COC(=O)c1ccccc1C(=O)c1ccccc1	-5%	-1%	0%	?	-6%	-52*
N#CC[N+]1(CCCNP2(=O)C=C(c3ccccc3)OC(c3ccccc3)=C2)CCOCC1	1%	-1%	2%	1%	18%	-13
O=C(O)Cn1cc(/C=C2\C(=O)NC(=O)N(c3ccc(Cl)cc3)C2=O)c2ccccc21	0%	0%	-4%	2%	10%	39
COc1ccc(N2CCN(C(=O)C3CCCN(S(=O)(=O)c4ccc5c(c4)CCCN5C(C)=O)C3)CC2)cc1 (stereo not given)	·	·	4.1µM*	2.3µM*	·	·
O=C(C1=C[C@H](c2ccc(Br)cc2)C[C@H](OCCCCO)O1)N1CCN(Cc2ccc3c(c2)OCO3)CC1	-19%	-18%	18µM*	16µM*	?	?
FC(F)(F)c1ccc(CNCCc2c[nH]c3ccccc23)cc1	17%	-1%	?	?	-1%	-16
CC(C)C[C@H]1COc2cc(N3CCN(C)CC3)ccc2S(=O)(=O)N1	-13%	0%	4%	?	·	2
SMILES	HT1080-NT tox	HT1080 IDH1KD tx	DT40 TDP1 CPT	DT40 TDP1 no CPT	uPA surface inh	IL1B secr inh
Cc1cc(C)c(-n2c(O)c(/C=N/N3CCCCC3c3cccnc3)c(=O)[nH]c2=O)c(C)c1 (stereo not given)	3%	1%	8%	-12%	-2%	41
O=C(NCc1cccnc1)NC1CCCCC1	0%	-5%	-11%	-8%	3%	-2
Oc1cc(Cl)cc(Cl)c1Cl	-26%	-2%	?	-3%	-17%	-12
CCCC[C@@H](CNC)NC[C@H](Cc1ccc(O)cc1)NCCc1ccc(OCC)cc1	?	-24%	5.2µM*	3.3µM*	?	-27
O=C(NC(=O)c1c(F)cccc1F)Nc1ccc(Cl)cc1	·	·	-9%	-7%	·	·
COc1ccc(NC(=O)N2C[C@@H]3C[C@@H](C2)c2cccc(=O)n2C3)cc1	8%	3%	13%	2%	4%	8
c1ccc(N2CCC3(CCNCC3)CC2)nc1	·	·	18µM*	?	·	·
CCC1=Nc2cc(C(=O)N3CCC4(CC3)OCCO4)ccc2Sc2ccc(C)cc21	2%	-9%	?	?	13%	-1
CCCCn1c(O)c(/C(CC)=N/N2CCCCC2c2cccnc2)c(=O)[nH]c1=S (stereo not given)	?	?	?	?	-11%	-64*
C=CCN1C(=O)/C(=C/c2ccc(Br)s2)C(=O)NC1=S	-2%	2%	?	21µM*	-4%	-99*
CC(C)C[C@H]1CN([C@@H](CC(C)C)CN2CCCC2CN2C(=S)NC[C@@H]2Cc2ccc(O)cc2)C(=S)N1CC1CCCCCC1 (stereo not given in full)	5%	6%	18µM*	18µM*	22%	?
COC(=O)[C@@H]1[C@H]2CC[C@@H](C[C@H]1OC(=O)c1ccccc1)N2C	·	·	12%	-4%	·	·
CSc1ccc(CN2CCC2(C)C(=O)Nc2cccc(NS(C)(=O)=O)c2)cc1 (stereo not given)	-13%	-23%	18µM*	23µM*	·	0
Cc1ccccc1NC(=O)NCCN1CC1	9%	2%	4.1µM*	7.3µM*	3%	6
COc1ccc(-c2sc3ccccc3c2-c2ccc(OCCN(C)C)cc2)cc1	23µM*	?	?	23µM*	?	-27
C=C1CCN([C@@H](CC(C)C)C(=O)Nc2ccc(OC)cc2)S(=O)(=O)c2ccccc21	-2%	2%	?	23µM*	-4%	3
Cc1ccc(S(=O)(=O)N2CCCCC2)cc1NC(=O)CSc1ncnc2ccccc12	-2%	-3%	26µM*	18µM*	-4%	-97*
